# 12-LOX inh: Primary qHTS assay for inhibitors of human arachidonate 12S-lipoxygenase (ALOX12): Round 2; Potency, µM (series often up to 108 µM), inactives show at the highest dose activity change, negative = inhibition, hits mostly inhibitors; purified 12hLO, xylenol orange hydroperoxide absorbance; actives 1.1% (n = 580,000); Polyunsaturated fatty acid lipoxygenase ALOX12 (Homo sapiens), P18054; also: % is scaled to controls: 0 for no effect and ±100 for the full control effect
#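 Purified human 12hLO at 150 nM in 25 mM Hepes, 0.01% Triton X-100, pH 7.0, preincubated 15 min at room temperature with compound. Reaction started with 40 uM arachidonic acid, 30 min at room temperature. Hydroperoxide measured by Fe-xylenol orange, 573/405 nm absorbance ratio.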
# GLP1R inv ag: qHTS of GLP-1 Receptor Inverse Agonists (Inhibition Mode); Potency, µM (highest dose often 38.3 µM), for the others: top-dose activity change, negative = inhibition, actives largely listed as inhibitors; AID 624417, 2012; HEK293 GLP-1R CRE-luciferase, luminescence, 24 h; GLP-1R form is constitutively active; actives 1.6% (n = 410,000); Glucagon-like peptide 1 receptor (Homo sapiens), P43220; also: % is scaled to controls: 0 for no effect and ±100 for the full control effect; nearly all actives have a fitted effect of over 55% in size
#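 HEK293 cells stably co-expressing a cAMP-responsive luciferase reporter and constitutively active GLP-1R were seeded, incubated 12 h, then exposed to compounds for 24 h at 37 C. Luminescence was read 12 min after detection reagent; inverse agonists lower signal.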
# PTHR1 ag: qHTS for PTHR1 Agonists: Primary Screen. Potency, µM (top dose mostly 115 µM), without a hit: at the top dose activation, actives largely listed as activators. HEK293 GP2 PTHR1 cells, GloSensor cAMP luminescence, 1 h. actives 0.075% (n = 410,000). AID 743266, 2014. Parathyroid hormone/parathyroid hormone-related peptide receptor (Homo sapiens), Q03431; also: nearly all actives have a fitted effect of over 55% in size
#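 HEK-293-derived GP2 cells expressing PTHR1 and a GloSensor cAMP reporter, 3,000/well, plated overnight, given luciferin plus IBMX (each 0.5 mM as added) for 1 h at 37 °C, then compound for 1 h at 37 °C. Luminescence was read after 15 min at room temperature.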
# Glioma ERSR ind: qHTS for Inducers of the Endoplasmic Reticulum Stress Response (ERSR) in Human Glioma: qHTS; U87-MG GRP78 promoter luciferase reporter, 16 h; Potency, µM, for the others: at the top dose activation, usual class: activators; actives 0.02% (n = 420,000); also: series mostly up to about 76 µM; % of control where 0% means no effect; nearly all actives have a fitted effect of over 35% in size
#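 ERSR induction read as luciferase luminescence (Bright-Glo, 10 min at room temperature) in stably transfected human U87-MG glioma cells exposed to compounds for 16 h, using GRP78 as sensor.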
# GLS inh: qHTS for Inhibitors of Glutaminase (GLS) | Glutaminase kidney isoform, mitochondrial (Homo sapiens), O94925 | GLS enzymatic activity, qHTS titration | Potency, µM (highest dose often 45.5 µM), inactives show top-dose activity change, negative = inhibition, most hits filed as inhibitors | actives 0.21% (n = 410,000) | AID 624170, 2012; also: % is scaled to controls: 0 for no effect and ±100 for the full control effect
# Target sequence (O94925 whole entry, looked up, canonical isoform): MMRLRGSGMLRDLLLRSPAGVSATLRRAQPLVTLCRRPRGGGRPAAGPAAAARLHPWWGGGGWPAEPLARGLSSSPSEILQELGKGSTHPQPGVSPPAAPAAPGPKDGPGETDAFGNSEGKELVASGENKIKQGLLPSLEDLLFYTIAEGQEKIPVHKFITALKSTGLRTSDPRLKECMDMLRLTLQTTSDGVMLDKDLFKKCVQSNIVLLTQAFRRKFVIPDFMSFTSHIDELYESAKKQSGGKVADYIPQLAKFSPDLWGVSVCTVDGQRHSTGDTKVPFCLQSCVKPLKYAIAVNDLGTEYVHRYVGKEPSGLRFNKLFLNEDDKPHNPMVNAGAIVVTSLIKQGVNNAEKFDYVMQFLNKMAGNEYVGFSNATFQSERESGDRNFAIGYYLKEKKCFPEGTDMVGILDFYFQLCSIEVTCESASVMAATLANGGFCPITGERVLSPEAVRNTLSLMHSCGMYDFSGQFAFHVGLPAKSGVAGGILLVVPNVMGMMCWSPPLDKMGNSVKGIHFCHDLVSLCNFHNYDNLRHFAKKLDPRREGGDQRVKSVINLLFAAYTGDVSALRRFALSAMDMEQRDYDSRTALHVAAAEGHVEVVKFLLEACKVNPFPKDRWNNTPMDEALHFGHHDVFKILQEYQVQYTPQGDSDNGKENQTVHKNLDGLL
#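 Human kidney-isoform GLS in 45 mM KH2PO4 pH 8.2, 0.02% Tween-20, with compound, started with 1mM L-Glutamine (added stock). Glutamate oxidase/HRP/Amplex red coupled fluorescence read at start and after 30 min at RT.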
# GLP-1R agonist: qHTS of GLP-1 Receptor Agonists; Glucagon-like peptide 1 receptor (Homo sapiens), P43220; Potency, µM (doses to about 45.6 µM), for inactives: at the highest dose activation, usual class: activators; HEK293 GLP-1R CRE-luciferase, luminescence, 4-6 h; cells express a hypersensitive GLP-1R form; AID 624172, 2012; actives 0.007% (n = 380,000); also: % of control where 0% means no effect
# An asterisk follows results filed as active; i = inactive; ? = inconclusive; . = not tested or not shown; ! = a repeat was not active; [ ] = remark or other dose. A selection: hits, their analogues and other compounds. The true share with any hit is near 2.3%. Calls follow the shape of the dose curve; as a rule, active = well fitted curve in the direction sought with a large enough effect; inconclusive = small, poorly fitted or top-dose-only effect, or another doubt; inactive = no such curve, though single readings can be large; an effect the other way counts as inactive or inconclusive. Potency is read from the fitted curve at half-maximal effect.
SMILES,12-LOX inh,GLP1R inv ag,PTHR1 ag,Glioma ERSR ind,GLS inh,GLP-1R agonist
NNC(=O)c1cccc(COc2ccc(Br)cc2)c1,11%,5µM*,-18%,-12%,12%,-2%
Oc1c(Cl)cc(Cl)cc1Sc1cc(Cl)cc(Cl)c1O,.,.,.,-3%,24%,-5%
Cc1cc(C(=O)NCCC(c2ccccc2)c2ccccc2)c(C)o1,-26%,8.9µM*,i,-1%,1%,0%
COCCSc1ccccc1C(=O)Nc1cc(C)on1,?,6%,i,-2%,-2%,-1%
CCOc1cc(/C=N\Nc2nc(Nc3ccccc3)nc(N3CCOCC3)n2)ccc1OC(=O)c1ccco1,-23%,7.1µM*,i,2%,5%,-9%
CCOC(=O)C1(Cc2cccc(OC)c2)CCN(Cc2ccc(C)s2)CC1,-2%,10µM*,-89%,1%,-5%,3%
CC1(C(=O)NCc2ccccc2)Cc2c(-c3ccc(C(N)=O)cc3)ccnc2O1 (stereo unspecified),-3%,6.3µM*,-7%,-4%,5%,20%
O=C(O)CCc1conc1-c1cccc(F)c1,14%,.,.,.,.,.
c1ccc2cc(CN3CCN(Cc4c[nH]c5ccccc45)CC3)ccc2c1,1.8µM*,.,.,.,.,.
Cc1ccc(-n2ncc3c(Nc4cccc(Cl)c4)ncnc32)c(C)c1,-23%,?,-8%,2%,-20%,.
COc1ccc(C(=O)N2CCC3(CC2)NC(=O)N(c2ccccc2Cl)N3)cc1F,1.3µM*,.,.,.,.,.
O=C(c1cc2c(s1)CCCC2)N1CCN(S(=O)(=O)c2ccccc2C(F)(F)F)CC1,-11%,10µM*,-31%,-4%,-11%,7%
CCc1ccc(-n2cc(C(=O)N3CCC(NC(=O)OC(C)(C)C)CC3)nn2)cc1,25%,.,.,.,.,.
Nc1c(C(=O)NCCc2ccccc2)sc2nc(N3CCOCC3)c3c(c12)CCCC3,-22%,8.9µM*,-2%,-1%,2%,22%
Cc1ccc2c(c1)Oc1ccc([N+](=O)[O-])cc1C(=O)N2,?,15%,i,-6%,0%,8%
NC(=NCCCCCCN=C(N)/N=C(\N)Nc1ccc(Cl)cc1)/N=C(\N)Nc1ccc(Cl)cc1,32µM*!,?,-22%,-11%,?,-1%
Cc1ccc(OCC(O)Cn2c(=N)n(CCN3CCCCC3)c3ccccc32)cc1 (stereo unspecified),-8%,?,16%[57.5 µM],-11%,25%,-15%
CN(C)CCNC(=O)c1cccc2nc3cccc(F)c3nc12,-24%,6.3µM*,-13%,-5%,10%,-5%
Cc1ccc(-c2cc(-c3ccc(F)cc3)c(C#N)c(N)n2)o1,7.1µM*,13%,i,-2%,-1%,5%
CC(C(=O)Nc1ccc2[nH]c(=O)[nH]c2c1)N(C)Cc1c(F)cccc1Cl (stereo unspecified),-27%,.,.,.,.,.
CCC(C)Cc1nccc(C2(c3ccccc3Cl)CCNCC2)n1 (stereo unspecified),-10%,.,.,.,.,.
Cc1ccc(NC(=O)CN(c2cc(C)cc(C)c2)S(=O)(=O)c2c(C)noc2C)nc1,-7%,?,-25%,-2%,-2%,2%
Cc1ccc(NC(=S)NNC(=S)NNc2ccccc2)cc1C,40µM*,?,i,1%,20%,2%
CC1(C)C2CC=C(/C=N/NC(=S)NCCc3ccccc3)C1C2 (stereo unspecified),45µM*,?,-17%,-6%,-24%,20%
COc1ccc(C2c3[nH]c4ccccc4c3CCN2Cc2ccoc2)c(F)c1 (stereo unspecified),-9%,4.5µM*,-10%,5%,7%,-1%
SMILES,12-LOX inh,GLP1R inv ag,PTHR1 ag,Glioma ERSR ind,GLS inh,GLP-1R agonist
CNC(=S)NNC(=O)CSCc1ccccc1,-11%,.,.,.,.,.
Cc1ccc(S(=O)(=O)N2CCCCC2)cc1NC(=O)COC(=O)C1(C)CC1(Cl)Cl (stereo unspecified),25%,7.9µM*,-23%,-5%,-2%,10%
CCc1c(C)sc(NC(=O)OC)c1C#N,25µM*,.,.,.,.,.
CCCCCCCCn1c(=O)c(C(=O)OC)c(N)c2ccccc21,40%,?,-36%,-6%,-5%,7%
O=C(O)c1c(Cl)c(Cl)c(Cl)c(Cl)c1-c1c2cc(I)c(=O)c(I)c-2oc2c(I)c(O)c(I)cc12,0.86µM*,.,.,-10%,14µM*,0%
O=C(Oc1ccc2ccccc2c1)C1(c2ccccc2)CC1,-7%,.,.,.,.,.
CCc1cc(-c2nnn(-c3cc(C(C)C)ccc3C)c2CC)ccc1-c1cn(CCc2c[nH]c3ccccc23)nn1,0%,2.5µM*,-3%,-2%,-5%,1%
O=C(NCc1nc(-c2ccc(C(F)(F)F)cc2)no1)Nc1ccc(OC(F)(F)F)cc1,271%,2.8µM*,-21%,-2%,12%,0%
O=C1/C(=C/c2ccncc2)SC(=S)N1Nc1ccccc1,-33%,?,-41%,6%,8.9µM*,0%
CCOC(=O)c1cc2cc(C#N)ccc2[nH]1,-46%,.,.,.,.,.
O=C1CC(=O)N(Cc2ccco2)C(=O)N1,?,9%,-25%[57.5 µM],-3%,10µM*,-8%
CC(=O)NC(NC(C)=O)c1ccccc1F,-8%,.,.,.,.,.
Cc1cccc(Nc2nc(-c3ccc(F)c(C)c3)cs2)n1,?,?,i,3%,0%,11%
COc1ccc(C2NC(=S)NC3=C2CCCC3=C2SCCS2)cc1 (stereo unspecified),?,63%,-12%,9%,-14%,10%
CN(C)c1ccc(CN(Cc2ccco2)C(=O)c2ccc(C(C)(C)C)cc2)cc1,-18%,11µM*,-25%,.,9%,.
CC1=C(C(=O)Nc2ccccc2)C(c2ccc(C(C)(C)C)cc2)NC(=S)N1 (stereo unspecified),40µM*,.,.,.,.,.
CC1(C)Cc2c(ccc3ccccc23)C(CCl)N1 (stereo unspecified),5.6µM*,.,.,.,.,.
COc1ccc(Cc2c(-c3ccc(F)cc3)nc3c(C)cc(Br)cn23)c(C)c1,35µM*,-19%,i,7%,-2%,-1%
Cc1ccc(Cn2c(CCNc3nc(-c4ccc(Cl)c([N+](=O)[O-])c4)cs3)nc3cc(Cl)c(Cl)cc32)cc1,?,?,-10%,-2%,0%,-1%
